In PubChem BioAssay (NCATS):
Several values for one entry are separate records, joined by “and”; a condition that tells them apart may be missing. Identical values can stand only once. Records with an inconclusive call do not appear. Activity calls are given as the source filed them. Unless noted, the call rests on the fitted dose curve; in most records, active means well fitted curve in the direction sought with a large enough effect; inconclusive means small, poorly fitted or top-dose-only effect, or another doubt; inactive means no such curve, though single readings can be large; an effect the other way counts as inactive or inconclusive.

Key:
[1] = biological target: Protein phosphatase 1D (Homo sapiens) (UniProt O15297); test: RapidFire Mass Spectrometry qHTS Assay for Modulators of WT P53-Induced Phosphatase 1 (WIP1) (AID 1347424);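 further: amount of dephosphorylated VEPPL-S-QETFS peptide product formed by WIP1; series mostly up to about 63 µM; plate controls were DMSO wells for no effect and GSK830371 inhibitor control at 10 µM for full effect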
Sequence of Protein phosphatase 1D (Homo sapiens) (O15297 whole entry, looked up): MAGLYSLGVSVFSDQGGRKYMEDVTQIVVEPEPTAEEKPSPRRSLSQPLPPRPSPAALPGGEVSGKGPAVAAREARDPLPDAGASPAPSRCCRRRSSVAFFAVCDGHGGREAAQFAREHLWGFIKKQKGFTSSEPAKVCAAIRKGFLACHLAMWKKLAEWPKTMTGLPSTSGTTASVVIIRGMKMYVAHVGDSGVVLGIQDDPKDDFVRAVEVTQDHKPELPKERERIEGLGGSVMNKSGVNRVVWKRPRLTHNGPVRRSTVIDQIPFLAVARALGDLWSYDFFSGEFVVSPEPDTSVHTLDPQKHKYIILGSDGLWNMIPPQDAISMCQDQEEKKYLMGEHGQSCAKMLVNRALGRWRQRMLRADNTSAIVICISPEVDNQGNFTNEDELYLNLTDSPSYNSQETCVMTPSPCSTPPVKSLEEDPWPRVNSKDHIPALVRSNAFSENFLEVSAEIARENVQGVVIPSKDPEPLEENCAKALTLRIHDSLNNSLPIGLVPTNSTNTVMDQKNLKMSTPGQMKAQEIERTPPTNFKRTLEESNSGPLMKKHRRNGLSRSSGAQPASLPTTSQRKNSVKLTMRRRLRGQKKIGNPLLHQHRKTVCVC
Method in brief: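 Mass-spectrometric measurement of dephosphorylated peptide after a 5 min room-temperature reaction of 10 nM WIP1 with 2 uM phosphopeptide, following 1 h compound preincubation in 30 mM MgCl2 buffer.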

[2] = biological target: Protein phosphatase 1D (Homo sapiens) (UniProt O15297); test: Rhodamine-PBP qHTS Assay for Modulators of WT P53-Induced Phosphatase 1 (WIP1) (AID 1347425); further: % of control where 0% means no effect
Method in brief: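 5 nM WIP1 + 10 uM Rh-PBP, 50 mM Tris pH 7.5, 30 mM MgCl2, 1 mM TCEP, 0.1 mM EGTA, BSA; cpds pinned, 1 hr RT; + 10 uM phosphopeptide; fluorescence 1-min reads x 11 min; delta = f1 - f0.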

[3] = Primary qHTS for inhibitors of La Crosse Virus (LACV) - induced cell death in SH-SY5Y cells (AID 1508616);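 further: top concentration of the series differs between compounds; 0% = infected DMSO wells and 100% = uninfected DMSO wells; higher means more rescue of cells from virus-induced death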
Method in brief: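 Cytopathicity rescue screen: compounds pinned onto SH-SY5Y cells, which are then infected with LACV (MOI 0.01) and held 6 days at 37C. Percent activity is scaled between infected DMSO control and uninfected DMSO control.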

[4] = biological target: Calcium and integrin-binding protein 1 (Homo sapiens) (UniProt Q99828); test: Primary qHTS for Identification of Calcium Integrin Binding Protein 1 (CIB1) Competitor (AID 1508620);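 further: GST tagged CIB1 binding a fluorescein labelled alphaIIb integrin peptide tracer; top concentration of the series differs between compounds; on the % scale 0 is the no-effect control and ±100 the full control effect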
Sequence of Calcium and integrin-binding protein 1 (Homo sapiens) (Q99828 whole entry, looked up): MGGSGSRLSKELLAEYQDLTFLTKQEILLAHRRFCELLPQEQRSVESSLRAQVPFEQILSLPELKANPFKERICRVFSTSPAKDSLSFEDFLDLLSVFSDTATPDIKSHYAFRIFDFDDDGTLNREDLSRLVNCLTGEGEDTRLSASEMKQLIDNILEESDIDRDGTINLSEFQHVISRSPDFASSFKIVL
Method in brief: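 Fluorescence polarization competition: CIB1-GST (1 uM final) preincubated with compound 15 min at room temperature, then FITC-labeled alphaIIb peptide (100 nM final) added for another 15 min. Polarization read at Ex 480/Em 540.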

[5] = Primary qHTS for small molecule stabilizers of the endoplasmic reticulum resident proteome: Secreted ER Calcium Modulated Protein (SERCaMP) assay (AID 1508630); further: on the % scale 0 is the no-effect control and ±100 the full control effect
Method in brief: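 The SH-SY5Y reporter protocol was run at 3 concentrations up to 38.3 uM (primary) or 11 concentrations (follow-up): 16 h compound, 100 nM thapsigargin for 4 h, then extracellular luciferase luminescence.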

[6] = A High-Content qHTS Against Drug Library for the Identification of Small Molecules that Inhibit DYT1 Early Onset Primary Dystonia-Associated Cell Pathology (AID 1645839; calls by dose curve; further: series mostly up to about 46 µM)
Method in brief: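 Induced EGFP-delE TorsinA cells are imaged after 48 h of compound treatment. Punctate fusion-protein distribution gives the %pathology value, while nuclei counts flag toxicity. Wild-type EGFP-hTOR1A cells define the normal pattern.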

[7] = biological target: Cytochrome P450 2D6 (Homo sapiens) (UniProt P10635); test: Cytochrome P450 family 2 subfamily D member 6 (CYP2D6) small molecule antagonists: luciferase biochemical (cell-free) qHTS assay (AID 1645840; active means well fitted curve in the direction sought with a large enough effect in the repeat runs; an effect the other way counts as inactive or inconclusive; further: nearly all actives have a fitted effect of over 55% in size; further: potency means the concentration at half of the fitted maximal effect; on activity change, negative = inhibition: series mostly up to about 57 µM; on the % scale 0 is the no-effect control and ±100 the full control effect)
Sequence of Cytochrome P450 2D6 (Homo sapiens) (P10635 whole entry, looked up): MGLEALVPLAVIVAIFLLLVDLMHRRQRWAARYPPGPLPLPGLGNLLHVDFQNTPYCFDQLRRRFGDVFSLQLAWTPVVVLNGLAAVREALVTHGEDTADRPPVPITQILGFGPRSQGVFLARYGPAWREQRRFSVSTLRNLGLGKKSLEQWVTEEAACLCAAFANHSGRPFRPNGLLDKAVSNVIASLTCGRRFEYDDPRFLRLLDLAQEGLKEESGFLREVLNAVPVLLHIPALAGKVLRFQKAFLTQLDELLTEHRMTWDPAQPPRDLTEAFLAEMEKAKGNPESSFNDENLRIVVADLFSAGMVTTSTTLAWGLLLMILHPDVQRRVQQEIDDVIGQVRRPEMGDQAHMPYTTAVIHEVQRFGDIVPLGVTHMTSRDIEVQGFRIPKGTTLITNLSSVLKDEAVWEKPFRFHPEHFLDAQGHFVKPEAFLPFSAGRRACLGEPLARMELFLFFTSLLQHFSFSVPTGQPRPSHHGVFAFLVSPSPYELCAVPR
Method in brief: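 P450-Glo CYP2D6 system: proluciferin substrate converted by enzyme to luciferin, read by luminescence proportional to activity. Enzyme-substrate mix with compound 10 min at room temperature, then NADPH regeneration 1 h before detection reagent.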

[8] = biological target: Cytochrome P450 2C9 (Homo sapiens) (UniProt P11712); test: Cytochrome P450 family 2 subfamily C member 9 (CYP2C9) small molecule antagonists: luciferase biochemical (cell-free) qHTS assay (AID 1645842; active means well fitted curve in the direction sought with a large enough effect in the repeat runs; an effect the other way counts as inactive or inconclusive; further: nearly all actives have a fitted effect of over 55% in size; further: potency means the concentration at half of the fitted maximal effect; on activity change, negative = inhibition: series mostly up to about 57 µM; on the % scale 0 is the no-effect control and ±100 the full control effect)
Sequence of Cytochrome P450 2C9 (Homo sapiens) (P11712 whole entry, looked up): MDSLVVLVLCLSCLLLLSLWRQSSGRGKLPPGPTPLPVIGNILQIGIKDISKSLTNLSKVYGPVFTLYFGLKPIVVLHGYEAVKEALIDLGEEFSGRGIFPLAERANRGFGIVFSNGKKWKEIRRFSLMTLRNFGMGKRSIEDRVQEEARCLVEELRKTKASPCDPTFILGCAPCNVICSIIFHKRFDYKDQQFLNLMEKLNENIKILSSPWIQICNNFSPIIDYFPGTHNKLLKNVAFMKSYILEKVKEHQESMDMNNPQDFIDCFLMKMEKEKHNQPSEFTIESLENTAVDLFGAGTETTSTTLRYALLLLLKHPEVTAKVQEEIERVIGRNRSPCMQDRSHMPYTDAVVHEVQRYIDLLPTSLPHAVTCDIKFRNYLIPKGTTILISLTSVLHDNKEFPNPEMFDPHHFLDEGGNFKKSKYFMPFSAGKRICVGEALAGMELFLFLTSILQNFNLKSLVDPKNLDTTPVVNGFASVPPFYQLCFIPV
Method in brief: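 P450-Glo CYP2C9 system: proluciferin substrate with enzyme in mix containing 0.4% BSA, 10 min at room temperature, then NADPH regeneration solution added and incubated 1 h at 37C. Detection reagent stopped reaction; luminescence read after 20 min as RLU.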

[9] = Primary qHTS for inhibitors of nuclear receptor binding SET domain protein 2 (NSD2) in an isogenic RCH-ACV NSD2 p.E1099K mutant (9B) (AID 1645876); further: nearly all actives have a fitted effect of over 70% in size; further: potency means the concentration at half of the fitted maximal effect
[10] = Primary qHTS for inhibitors of nuclear receptor binding SET domain protein 2 (NSD2) in an RCH-ACV wild type WT cells (2C) (AID 1645877); further: nearly all actives have a fitted effect of over 70% in size; further: potency means the concentration at half of the fitted maximal effect
[11] = biological target: Cytochrome P450 3A4 (Homo sapiens) (UniProt P08684); test: Cytochrome P450 family 3 subfamily A member 4 (CYP3A4) small molecule antagonists: luciferase qHTS assay (AID 1645841; active means well fitted curve in the direction sought with a large enough effect in the repeat runs; an effect the other way counts as inactive or inconclusive; further: nearly all actives have a fitted effect of over 45% in size)
Sequence of Cytochrome P450 3A4 (Homo sapiens) (P08684 whole entry, looked up): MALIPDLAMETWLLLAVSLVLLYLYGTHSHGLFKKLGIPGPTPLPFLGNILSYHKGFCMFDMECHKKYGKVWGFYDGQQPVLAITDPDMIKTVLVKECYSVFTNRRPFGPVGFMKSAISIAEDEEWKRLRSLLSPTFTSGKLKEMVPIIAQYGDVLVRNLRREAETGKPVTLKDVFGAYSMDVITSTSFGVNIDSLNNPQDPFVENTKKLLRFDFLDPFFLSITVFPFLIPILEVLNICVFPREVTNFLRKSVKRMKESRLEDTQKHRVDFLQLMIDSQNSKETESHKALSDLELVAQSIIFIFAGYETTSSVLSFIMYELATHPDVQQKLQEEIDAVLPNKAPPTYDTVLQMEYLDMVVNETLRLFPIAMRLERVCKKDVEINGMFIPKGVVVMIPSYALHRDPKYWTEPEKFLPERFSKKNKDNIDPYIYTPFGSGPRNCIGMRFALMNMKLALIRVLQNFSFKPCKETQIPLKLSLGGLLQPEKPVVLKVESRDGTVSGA
Method in brief: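 P450-Glo CYP3A4 enzyme with proluciferin substrate was preincubated with DMSO-dissolved compounds for 10 min at room temperature. NADPH regeneration solution started a 1 h reaction. Detection reagent stopped it, and luminescence was read after 20 min.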

Nc1ccc(S(=O)(=O)Nc2nccs2)cc1
inactive: outcome [1] | outcome [2] | outcome [3] | outcome [4] | Potency [5] | Potency [6] | Potency [7] | Potency [8] | Potency [9] | Potency [10]

CCC(=O)c1ccc(O)cc1
inactive: outcome [1] | outcome [2] | outcome [3] | outcome [4] | Potency [5] | Potency [6] | Potency [7] | Potency [8] | Potency [9] | Potency [10]

NC(CSCC(=O)O)C(=O)O (stereo unspecified)
inactive: outcome [1] | outcome [2] | outcome [3] | outcome [4] | Potency [5] | Potency [6] | Potency [7] | Potency [8]

Cc1cc(O)cc2c1O[C@](C)(CCC[C@H](C)CCC[C@H](C)CCCC(C)C)CC2
inactive: outcome [1] | outcome [2] | outcome [3] | outcome [4] | Potency [5] | Potency [6] | Potency [7] | Potency [8] | Potency [9] | Potency [10]

O=c1cc[nH]c(=O)[nH]1
inactive: outcome [1] | outcome [2] | outcome [3] | outcome [4] | Potency [5] | Potency [6] | Potency [7] | Potency [8] | Potency [9] | Potency [10]

C/C(=C(\CCOP(=O)(O)O)SC(=O)c1ccccc1)N(C=O)Cc1cnc(C)nc1N
inactive: activity change, negative = inhibition [1] 3.91% [at 6.17 µM] | activity change, negative = inhibition [2] -15.2% [at 4.81 µM] | activity change [3] -1.14% [at 0.431 µM] | activity change, negative = inhibition [4] -4.19% [at 12.4 µM] | activity change, negative = inhibition [5] -22.1% [at 3.88 µM] | % pathology change, negative = correction [6] -4.46% [at 4.63 µM] | activity change, negative = viability loss [9] 9.34% [at 4.96 µM] | activity change, negative = cell killing [10] -1.42% [at 4.96 µM]

CS(=O)(=O)c1ccc([C@@H](O)[C@@H](CF)NC(=O)C(Cl)Cl)cc1
inactive: outcome [1] | outcome [2] | outcome [3] | outcome [4] | Potency [6] | Potency [7] | Potency [8]

CC(=O)Oc1ccc(C2(c3ccc(OC(C)=O)cc3)C(=O)Nc3ccccc32)cc1
inactive: outcome [1] | outcome [2] | outcome [3] | outcome [4] | Potency [6] | Potency [7] | Potency [9]
active: Potency [8] 5.49 µM

O=C1c2c(O)cccc2Cc2cccc(O)c21
inactive: outcome [1] | outcome [2] | outcome [3] | outcome [4] | Potency [6] | Potency [7] | Potency [8] | Potency [9] | Potency [10]

Cc1cc2c(cc1S(N)(=O)=O)S(=O)(=O)CCC2
inactive: outcome [1] | outcome [2] | outcome [3] | outcome [4] | Potency [6] | Potency [7] | outcome [11] | Potency [8] | Potency [9] | Potency [10]

CCCCOC(=O)c1ccc(O)cc1
inactive: outcome [1] | outcome [2] | outcome [3] | outcome [4] | Potency [6]

O=c1cc[nH]c(=S)[nH]1
inactive: outcome [1] | outcome [2] | outcome [3] | outcome [4] | Potency [5] | Potency [6] | Potency [7] | Potency [8] | Potency [10]

CCOc1nc2cccc(C(=O)O)c2n1Cc1ccc(-c2ccccc2-c2nn[nH]n2)cc1
inactive: outcome [1] | outcome [2] | outcome [3] | outcome [4] | Potency [5] | Potency [6] | Potency [9] | Potency [10]

COc1ccc2cc1Oc1ccc(cc1)C[C@H]1c3c(cc4c(c3Oc3cc5c(cc3OC)CCN(C)[C@@H]5C2)OCO4)CCN1C
active: Potency [7] 17.4 µM | Potency [9] 8.41 µM and 9.16 µM | Potency [10] 9.44 µM and 9.16 µM
inactive: outcome [1] | outcome [2] | outcome [3] | outcome [4] | Potency [5]

O=C1Nc2ccc(Cl)cc2[C@@](C#CC2CC2)(C(F)(F)F)O1
active: Potency [7] 27.5 µM | Potency [8] 17.4 µM | Potency [9] 18.6 µM | Potency [10] 20.9 µM and 26.3 µM
inactive: outcome [1] | outcome [2] | outcome [3] | outcome [4] | Potency [5]

CCCCOc1cc(C(=O)OCCN(CC)CC)ccc1N
inactive: outcome [1] | outcome [2] | outcome [3] | outcome [4] | Potency [5] | Potency [6] | Potency [8] | Potency [9] | Potency [10]

CN1[C@@H]2CC[C@H]1CC(OC(=O)C(O)c1ccccc1)C2 (stereo partly specified)
inactive: outcome [1] | outcome [2] | outcome [3] | outcome [4] | Potency [6] | Potency [7] | Potency [8] | Potency [9] | Potency [10]

CCOC(CN1CCN(CC(C)C(=O)c2ccccc2)CC1)c1ccccc1 (stereo unspecified)
active: Potency [7] 0.0952 µM | Potency [10] 14.5 µM
inactive: outcome [1] | outcome [2] | outcome [3] | outcome [4] | Potency [5] | Potency [6] | Potency [9]

CCCCN1CCCC[C@H]1C(=O)Nc1c(C)cccc1C
inactive: outcome [1] | outcome [2] | outcome [3] | outcome [4] | Potency [5] | Potency [6] | Potency [8] | Potency [9] | Potency [10]
active: Potency [7] 0.275 µM

O=C(O)CN1C(=O)c2cccc3cccc(c23)C1=O
inactive: outcome [1] | outcome [2] | outcome [3] | outcome [4] | Potency [5] | Potency [6] | Potency [7] | Potency [8] | Potency [9] | Potency [10]

Cc1cccc(Nc2cc(Cl)nc(SCC(=O)O)n2)c1C
inactive: outcome [1] | outcome [2] | outcome [3] | outcome [4] | Potency [5] | Potency [6] | Potency [7] | Potency [9] | Potency [10]

CCN(CC)CCSC(=O)C(c1ccccc1)c1ccccc1
inactive: outcome [1] | outcome [2] | outcome [3] | outcome [4] | Potency [6]
active: Potency [7] 5.49 µM | Potency [8] 13.8 µM

CCCCC/C(C=O)=C\c1ccccc1
inactive: outcome [1] | outcome [2] | outcome [3] | outcome [4] | Potency [6] | Potency [7] | Potency [8] | Potency [9] | Potency [10]
